Measurements as given in PMC5540273 (PLoS ONE, 2017).
“And” between values parts separate entries of the source, which are not always exact repeats. Equal values may be shown once. Read-outs that look alike come from different tables or passages of the source.

Key:
Conditions in all cases: concentration: 1 μM, replicates: in singlicate, n = 1
[1] = test system: T1, AMPK-alpha2
T1 construct: gene PRKAA2

[2] = test system: ANKK1
[3] = test system: T2, ARK5
T2 construct: gene NUAK1

[4] = test system: T3, ASK1
T3 construct: gene MAP3K5

[5] = test system: T4, ASK2
T4 construct: gene MAP3K6

[6] = test system: AURKA
[7] = test system: AURKB
[8] = test system: AURKC
[9] = test system: AXL
[10] = test system: T5, BIKE
T5 construct: gene BMP2K
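Also: KINOMEscan kinase panel screen.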

SMILES	%Inh [1]	%Inh [2]	%Inh [3]	%Inh [4]	%Inh [5]	%Inh [6]	%Inh [7]	%Inh [8]	%Inh [9]	%Inh [10]	%Inh ([1]; 1 µM)	%Inh ([3]; 1 µM)	%Inh ([4]; 1 µM)	%Inh ([5]; 1 µM)	%Inh ([6]; 1 µM)	%Inh ([7]; 1 µM)	%Inh ([8]; 1 µM)	%Inh ([9]; 1 µM)	%Inh ([10]; 1 µM)	%Inh ([2]; 1 µM)
CN1c2ccc(CNc3ccc(F)cc3)cc2-c2c(cnn2C)S1(=O)=O	13%	0%	6%	0%	3%	0%	21%	0%	11%	0%										
CC(C)Oc1ccc2c(-c3ccnc(Nc4ccc(N5CCN(C)CC5)cc4)n3)cnn2n1 [GW696155]	52%	20%	95.5%	0%	0%	98.6%	70%	75%	74%	99.8%										
Nc1nccc(-c2c(-c3ccc(F)cc3)ncn2C2CCN(CC(F)(F)F)CC2)n1 [SB-236560]	0%	0%	0%	0%	0%	2%	0%	0%	46%	0%										
Nc1nc(-c2ccc3c(N)n[nH]c3c2)cc(N2CCCC2)n1 [GSK2227430]	0%	4%	17%	0%	0%	0%	0%	37%	0%	33%										
Cc1ccc(NC(=O)c2ccnc(N3CCN(C)CC3)c2)cc1-c1ccc(C(=O)NCC2CC2)cc1 [GW775604]	0%	0%	0%	0%	0%	0%	2%	0%	0%	0%										
CC(=O)Nc1ccc(COc2ccc(Nc3ccnc4cc(-c5ccccn5)ccc34)cc2)cc1.Cl [GW440148]	11%	8%	18%	10%	0%	14%	67%	46%	1%	8%										
O=c1cc(N2CCOCC2)nc2n(Cc3cccc4ccccc34)ccn12 [GSK2333389]	0%	0%	33%	0%	15%	0%	0%	14%	0%	16%										
c1ccc(-c2cc(-c3c[nH]nc3-c3ccccn3)ccn2)cc1 [GW576604]	0%	0%	0%	4%	0%	14%	0%	3%	0%	23%										
Cc1c2ccc(N(C)c3ccnc(Nc4cccc(S(N)(=O)=O)c4)n3)cc2nn1Cc1ccccc1.Cl.Cl [GW787226]	0%	0%	0%	0%	0%	29%	54%	38%	73%	0%										
O=C1NC(=O)C(N2CCc3ccccc32)=C1c1cccc(Cl)c1 [SB-408010]	22%	1%	10%	0%	0%	25%	7%	37%	0%	37%										
Fc1ccc(-c2ncn(CCCN3CCOCC3)c2-c2ccccn2)cc1 [SB-211742]	0%	0%	0%	10%	0%	0%	0%	0%	6%	23%										
COc1ccc(CNC(=O)NC2CCN(c3ccnc(Nc4ccc(OC)cc4)n3)C2)cc1 (stereo not drawn) [GSK1379727]	0%	0%	0%	0%	0%	5%	22%	56%	7%	11%										
Cc1c(Cn2c(C)nn3c(=O)cc(N4CCOC(C)C4)nc23)cccc1C(F)(F)F (stereo not drawn) [GSK2344444]	0%	0%	10%	1%	8%	0%	0%	8%	0%	16%										
O=C(Nc1cccc(-c2nn3ncccc3c2-c2ccnc(Nc3cccc(C(F)(F)F)c3)n2)c1)c1c(F)cccc1F [GSK299495]	15%	0%	12%	1%	3%	9%	29%	56%	6%	19%										
NCCNS(=O)(=O)c1ccc(-c2ccnc3[nH]ccc23)cc1 [GSK977617]		0%									60% and 31%	45% and 17%	30% and 5%	21% and 18%	51% and 39%	71% and 67%	92.4% and 84%	93% and 87%	97.4% and 93.3%	
c1ccc(-c2n[nH]cc2-c2ccnc3ccccc23)nc1 [GW271431]	11%	22%	5%	0%	0%	12%	20%	10%	11%	24%										
CCCCCc1nc2c(N)ncnc2n1CCCCC [SKF-97255]	11%	0%	0%	0%	0%	10%	37%	0%	0%	0%										

SMILES	%Inh [1]	%Inh [2]	%Inh [3]	%Inh [4]	%Inh [5]	%Inh [6]	%Inh [7]	%Inh [8]	%Inh [9]	%Inh [10]	%Inh ([1]; 1 µM)	%Inh ([3]; 1 µM)	%Inh ([4]; 1 µM)	%Inh ([5]; 1 µM)	%Inh ([6]; 1 µM)	%Inh ([7]; 1 µM)	%Inh ([8]; 1 µM)	%Inh ([9]; 1 µM)	%Inh ([10]; 1 µM)	%Inh ([2]; 1 µM)
COc1ccc(Nc2nccc(N3CCC(NC(=O)Nc4cc(C)ccc4C)C3)n2)cc1 (stereo not drawn) [GSK1379741]	0%	0%	11%	12%	0%	15%	37%	46%	0%	0%										
COc1ccc(Nc2nccc(N3CCC(NC(=O)Nc4cccc(C(C)=O)c4)C3)n2)cc1 (stereo not drawn) [GSK1379731]	0%	0%	50%	0%	0%	0%	0%	40%	9%	30%										
O=C(NCCCN1CCOCC1)c1cccc(Nc2nccc(Nc3ccc(Oc4ccccc4)cc3)n2)c1 [GW663929]	0%	20%	29%	3%	0%	36%	11%	14%	11%	27%										
CC(C)(CN)c1nc(-c2ccc(Cl)c(O)c2)c(-c2ccncc2)[nH]1.O=C(O)C(F)(F)F [SB-477794]											15% and 13%	19% and 0%	19% and 0%	1% and 3%	8% and 0%	31% and 15%	0% and 30%	5% and 13%	0% and 21%	0% and 1%
Fc1ccc(-c2nn3c(OCC(F)(F)F)cccc3c2-c2ccncc2)cc1 [GW514784]	0%	25%	0%	0%	0%	0%	0%	0%	0%	11%										
COc1ccc(S(=O)(=O)NC2CCN(c3cc(C)nc(Nc4cccc(C#N)c4)n3)CC2)cc1.O=C(O)C(F)(F)F [GSK1653539]	0%	14%	8%	0%	0%	2%	7%	0%	0%	5%										
COc1ccc(COc2cc(-n3cnc4ccccc43)sc2C(N)=O)cc1 [GSK1024304]	0%	8%	14%	0%	0%	2%	0%	12%	0%	25%										
Cc1nnc(-c2ccc3occ(-c4ccc(C(C)O)cc4)c3c2)o1 (stereo not drawn)	14%	3%	35%	0%	11%	13%	27%	23%	3%	18%										
O=C(Nc1n[nH]c2cc(-c3cccc(F)c3)ccc12)C1CC1 [SB-735464]	69%	0%	0%	0%	22%	18%	39%	35%	27%	21%										
COc1cc2c(cc1OC[C@@H](O)CO)ncc1c3ccc(C#N)cc3[nH]c21	0%	73%	0%	0%	0%	6%	52%	0%	17%	96.2%										
COc1cc2ncn(-c3cc(OCc4sccc4Cl)c(C(N)=O)s3)c2cc1OC [GSK448459]	0%	0%	15%	0%	0%	0%	12%	41%	10%	90%										
Cc1nnc(-c2ccc3ncc(-c4ccc(S(C)=O)cc4)n3c2)o1 (stereo not drawn)	0%	0%	0%	0%	9%	18%	21%	0%	11%	0%										
Cl.Cl.Cl.Fc1ccc(-c2ncn(C3CCNCC3)c2-c2ccnc(Nc3ccccc3)n2)cc1 [SB-238039]		0%			0%						17% and 0%	9% and 10%	34% and 1%		16% and 36%	25% and 0%	0% and 19%	0% and 44%	0% and 9%	
Cl.Oc1cccc(Nc2ccnc3cc(-c4ccncc4)ccc23)c1 [GW494601]	0%	43%	9%	0%	0%	23%	43%	32%	21%	7%										
Cc1nnc(-c2ccc(C)c(-c3ccc(C(=O)Nc4ccc(NS(C)(=O)=O)cc4)cc3)c2)o1 [GW702865]	1%	14%	0%	0%	0%	30%	8%	3%	1%	7%										
COc1cc2c(cc1OCCN1CCN(C)CC1)ncc1c3ccc(C#N)cc3[nH]c21	0%	54%	22%	0%	0%	0%	70%	33%	26%	100%										
